What all share (experiment): NCI-60 one-dose screen, 48 h (100 = growth as untreated, 0 = no growth, -100 = all killed)
Common to all, as to details: 10 µM

The test system of test [1] is RPMI-8226 leukemia.
Test [2] concerns OVCAR-8 ovarian.
Test [3] deals with OVCAR-5 ovarian.
Test [4] concerns OVCAR-4 ovarian.
For test [5], the system named is SK-OV-3 ovarian.
The subject of test [6] is IGROV1 ovarian.
The test system of test [7] is OVCAR-3 ovarian.
The subject of test [8] is HS 578T breast.
Test [9] relates to NCI/ADR-RES ovarian.
For test [10], the system named is T-47D breast.

The panel holds about 83,000 compounds, 20% with a hit somewhere; the sample as a whole holds those more often.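 The endpoint reported here, percent growth, reads 100 for growth as untreated, 0 for no net growth and -100 for all cells dead.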 A number with no mark means an inactive call. Activity calls are given as the source filed them. How the source made its calls: active means growth percent below 10; inactive means the rest.

For `Cc1ncc(-c2ccoc2)c(NC2CCCCCC2)n1`, the growth is 105% in [1]; 99.1% in test [2]; 107% in [3]; 105% in test [4]; 93.8% in test [5]; 96.4% in [6]. For the same molecule, the growth in test [7] is 101%; in test [8] it was 111%; in test [9] it was 102%; in test [10], 92%.

For `CCOC(=O)c1ccoc1`, the growth is 102% in test [1]; 101% in test [2]; 90.7% in test [3]; 104% in test [4]; 93.3% in [5]; 101% in test [6]. Further, the growth in test [7] was 101%; in test [8], 100%; in test [9] it was 108%; in [10] it was 94.3%.

For `Clc1ccc(-c2cn(-c3ccccc3)c(-c3ccccc3)n2)c(Cl)c1`, the growth was 16% in [1]; 9.55% (active) in test [2]; 16.4% in test [3]; -100% (active) in [4]; 25.1% in [5]; -26.3% (active) in [6]. For the same molecule, the growth was -84% (active) in test [7], -20.3% (active) in test [8], 13.6% in test [9] and -17.6% (active) in [10].

For `C(CCCC1=NCCO1)CCCC1=NCCO1`, the growth in test [1] was 89.4%; in [2], 106%; in [3], 100%; in [4] it was 109%; in test [5] it was 105%; in test [6] it was 114%. Moreover, the growth in test [7] was 99.9%; in [8], 99.3%; in [9] it was 104%; in [10] it was 109%.

Consider `O=C(N/N=C/c1ccccc1O)C(O)(c1ccccc1)c1ccccc1`, for which the growth in test [1] was 62%; in [2] it was 60.1%; in [3], 73.9%; in [4] it was 26.7%; in test [5], 66.9%; in test [6] it was 43.7%. Besides, the growth was 8.52% (active) in test [7], 74% in test [8], 35.9% in test [9] and 48.1% in test [10].

As for `O=C(N/N=C/c1cc2ccccc2c2ccccc12)c1cc(O)c(O)c(O)c1`, the growth is 78.8% in test [1]; 48.5% in test [2]; 90.4% in test [3]; 26.4% in test [4]; 78.8% in test [5]; 58.7% in test [6]. Besides, the growth was 58% in [7], 75.4% in test [8], 81.4% in test [9] and 2.62% (active) in [10].

`COc1cccc(C(=O)Nc2ccc(CN3CCc4nc5cc(OC)c(OC)cc5cc43)cc2)c1`: the growth in [1] is 40%; in test [2], 46.8%; in test [3], 64.8%; in [4] it was 57.1%; in [5], 74.2%; in [6] it was 31.8%. In addition, the growth in test [7] is 53.1%; in test [8] it was 61.2%; in [9] it was 47.1%; in test [10], 32.4%.

In the case of `CC1(C)Cc2c(sc3ncn4nc(-c5ccc(O)cc5)nc4c23)CO1`, the growth was 57.7% in [1]; 58.5% in test [2]; 86.6% in [3]; 64.1% in test [4]; 79.8% in test [5]; 75.5% in [6]. Also, the growth in test [7] was 86.5%; in [8], 65.3%; in test [9], 64.7%; in [10], 48.7%.

For the molecule `Nc1nc(N)c(NC(=O)CNc2ccc(C(=O)O)cc2)c(N)n1`, the growth was 98% in test [1]; 105% in test [2]; 108% in [3]; 104% in test [4]; 107% in test [5]; 118% in test [6]. In addition, the growth in [7] was 118%; in test [8], 103%; in [9], 123%; in test [10], 94.6%.

With `Oc1[nH]c2ccc(Cl)cc2c1/C=c1/ccc2c(c1)N=C(c1cccs1)N=2`, the growth in test [1] was 48%; in test [2], 52.2%; in [3], 89.3%; in [4], 52.3%; in [5], 87.5%; in test [6], 61%. In addition, the growth in [7] was 56.1%; in test [8], 59.5%; in test [9] it was 64.3%; in test [10] it was 59.4%.

Take `CCCCCCCCCCCCCCCCN(C(C)c1ccccc1)S(=O)(=O)c1ccc(OC)c(N)c1` (stereo not given): the growth was 103% in test [1]; 104% in [2]; 104% in test [3]; 92.1% in test [4]; 112% in [5]; 129% in test [6]. Moreover, the growth in test [7] is 107%; in test [8] it was 126%; in [9], 98.7%; in test [10] it was 113%.

Take `O=S(=O)(NCCCNc1nccc(-c2c(-c3ccc(F)cc3)nc3sccn23)n1)c1ccc(F)cc1`: the growth in test [1] was 32.1%; in [2] it was 17.7%; in test [3], 62.7%; in [4], 57.5%; in [5], 59.7%; in test [6], 18.6%. The growth in [7] was 55.4%; in test [8], 66.8%; in test [9], 31.3%; in [10] it was -2.52% (active).

As to `CCCCCCCC(C)NCCO` (stereo not given), the growth in [1] is 107%; in [2], 98.7%; in test [3] it was 111%; in test [4] it was 118%; in [5], 93.6%; in test [6] it was 103%. Moreover, the growth in test [7] is 101%; in test [8] it was 99.4%; in [9], 111%; in [10], 100%.

In the case of `COc1ccc(NC2=NC(C)(CO)CS2)cc1` (stereo not given), the growth in test [1] is 83.6%; in test [2], 74.3%; in test [3], 103%; in test [4], 97.7%; in test [5] it was 104%; in test [6], 87.7%. In addition, the growth in [7] is 112%; in test [8] it was 99.3%; in test [9], 106%; in test [10], 101%.

Source of the values: PubChem BioAssay (NCI).
